This is part of a sample that, as a whole, favours compounds with a hit. Of some 83,000 tested, about 20% had one in any assay.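 The endpoint reported here, percent growth, reads 100 for growth as untreated, 0 for no net growth and -100 for all cells dead.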 A number with no mark means an inactive call. The source made the active and inactive calls. How the source made its calls: active means growth percent below 10; inactive means the rest.
What was measured:
Assay in all cases: NCI-60 one-dose screen, 48 h (100 = growth as untreated, 0 = no growth, -100 = all killed)
[1] = system: HCT-15 colon; conditions: 10 µM unless noted
[2] = system: HT29 colon; conditions: 10 µM unless noted
[3] = system: SNB-75 CNS; conditions: 10 µM unless noted
[4] = system: SNB-19 CNS; conditions: 10 µM unless noted
[5] = system: U251 CNS; conditions: 10 µM unless noted
[6] = system: PC-3 prostate; conditions: 10 µM unless noted
[7] = system: SK-MEL-5 melanoma; conditions: 10 µM unless noted
[8] = system: UACC-62 melanoma; conditions: 10 µM unless noted
[9] = system: LOX IMVI melanoma; conditions: 10 µM unless noted
[10] = system: SK-MEL-28 melanoma; conditions: 10 µM unless noted
[11] = system: SK-MEL-2 melanoma; conditions: 10 µM unless noted
[12] = system: EKVX NSCLC; conditions: 10 µM unless noted
[13] = system: SN12C renal; conditions: 10 µM unless noted
[14] = system: CAKI-1 renal; conditions: 10 µM
[15] = system: A498 renal; conditions: 10 µM unless noted
[16] = system: CCRF-CEM leukemia; conditions: 10 µM unless noted
[17] = system: MOLT-4 leukemia; conditions: 10 µM unless noted
[18] = system: UO-31 renal; conditions: 10 µM unless noted
[19] = system: TK-10 renal; conditions: 10 µM unless noted
[20] = system: ACHN renal; conditions: 10 µM unless noted

SMILES | growth [1] | growth [2] | growth [3] | growth [4] | growth [5] [%] | growth [6] [%] | growth [7] | growth [8] | growth [9] | growth [10] | growth [11] | growth [12] | growth [13] [%] | growth [14] [%] | growth [15] | growth [16] | growth [17] | growth [18] [%] | growth [19] [%] | growth [20] [%]
O=S(=O)(CCN1CCOCC1)Nc1cc(-c2ccc3ncnc(Nc4ccc(F)c(Cl)c4)c3c2)cnc1Cl | 16.2% | 14.6% | -20.7% (active) | 5.93% (active) | 13.5 | 13.4 | -5.68% (active) | -16.4% (active) | 4.23% (active) | 2.15% (active) | 2.26% (active) | 7.72% (active) | 18 | 17 | -40% (active) | 14.5% | -8.59% (active) |  |  | 
COc1ccc(-c2ccc(NC(=O)Nc3cccc(C(F)(F)F)c3)c(C)n2)cc1 | 40.9% | 47.7% | 77.6% | 67.8% | 50.2 | 24.4 | 41.6% | 63.9% | 47.7% | 69.3% | 75.9% |  | 68 |  | 52.1% | 42.9% | 33.7% | 55.1 | 76.7 | 
Cc1nccc2c3ccc(OCc4cn(Cc5ccc(Br)cc5)nn4)cc3n(CCCc3ccccc3)c12 | 92.8% | 80.7% | 42.3% | 47.3% | 82.3 | 77.9 | 81.1% | 82.1% | 93.3% | 99.4% | 80.7% |  | 92.1 |  | 91% | 83.1% | 90.8% | 71.2 | 101 | 
COc1cc(/C=C/C(=O)c2ccc(Oc3ncnc4ccccc34)cc2)cc(OC)c1OC | 41.5% | 79.7% | 69.5% | 68.6% | 60.3 | 75.6 | 81% | 65.9% | 40.4% | 89.4% | 94.6% |  | 68.3 |  | 104% | 36.6% | 62.3% | 51.6 | 100 | 
O=C1CCC(c2c(O)cc(O)c3c(=O)c(O)c(-c4ccc(O)c(O)c4)oc23)N1 (stereo not given) | 102% | 84% | 99.2% | 108% | 101 | 93.3 | 101% | 88.5% | 96.9% | 102% | 98.2% |  | 105 |  | 92.1% | 103% | 92.2% | 82.6 | 92.7 | 
COc1ccc(C(=O)NC(=O)Nc2ccc3c(c2)NC(=O)/C3=C\c2[nH]c(C)c(C(=O)O)c2C)cc1 | 93.5% | 45.1% | 73.7% | 80.3% | 52.9 | 86.1 | 87.1% | 91.3% | 82.5% | 102% | 93.8% |  | 73 |  | 95.9% | 64% | 25.2% | 80.4 |  | 52.6
Cc1cn(C2CC(N=[N+]=[N-])C(COP(=O)(O)OP(=O)(O)OP(=O)(O)O)O2)c(=O)[nH]c1=O (stereo not given) | 120% | 99.8% | 85.3% | 102% | 109 | 92.4 | 106% | 112% | 101% | 99.1% | 107% |  | 124 |  | 131% | -98% (active) | 16.8% |  | 113 | 124
Cn1c2ccccc2c2ssc(=S)c21 | 92.1% | 110% | 99.3% | 100% | 96.2 | 101 | 89.8% | 95.8% | 91.9% | 108% |  | 39.5% | 116 |  | 86.1% | 116% | 75.5% | 84 | 111 | 114
CC/C(=C(\CC)c1ccc(OCCN(CC)CC)cc1)c1ccc(OCCN(CC)CC)cc1 | 6.7% (active) | -0.437% (active) | 39.1% | 62.5% | 24.6 | 29 | -96.4% (active) | 10.9% | -5.77% (active) | -40.5% (active) |  | 38% | 68.6 |  | 43.4% | 38.9% | 42.6% | 24.4 | 48.6 | 42.5

— PubChem BioAssay (NCI)
